Experimental data as given in ChEMBL document CHEMBL1961873, “Compounds: GSK PKIS; Assays: Nanosyn kinase panel” (2012).

target: Proto-oncogene tyrosine-protein kinase Src (Homo sapiens) (UniProt P12931); settings: at 0.1 µM
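Further: values are averaged inhibition of Src, tested against the GSK PKIS kinase inhibitor set.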

Sequence of Proto-oncogene tyrosine-protein kinase Src (Homo sapiens) (P12931 2-536 limits assumed): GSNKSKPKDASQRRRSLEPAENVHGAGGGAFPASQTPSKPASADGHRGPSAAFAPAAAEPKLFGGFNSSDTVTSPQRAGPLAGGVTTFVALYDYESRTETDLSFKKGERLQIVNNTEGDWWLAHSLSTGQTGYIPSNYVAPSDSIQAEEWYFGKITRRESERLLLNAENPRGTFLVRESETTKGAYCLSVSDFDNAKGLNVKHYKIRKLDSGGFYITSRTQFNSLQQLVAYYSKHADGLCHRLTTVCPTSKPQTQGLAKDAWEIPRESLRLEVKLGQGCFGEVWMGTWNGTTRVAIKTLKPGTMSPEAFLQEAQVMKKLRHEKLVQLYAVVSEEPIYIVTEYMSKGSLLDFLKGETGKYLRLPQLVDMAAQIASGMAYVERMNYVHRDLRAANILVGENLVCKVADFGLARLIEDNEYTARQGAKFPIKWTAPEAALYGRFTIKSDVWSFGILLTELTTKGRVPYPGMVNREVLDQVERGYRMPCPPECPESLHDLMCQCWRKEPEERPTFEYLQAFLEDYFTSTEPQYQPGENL

Structure (SMILES) | inhibition
NS(=O)(=O)c1cccc(Nc2cc(-c3ccc(F)cc3)n[nH]2)c1 | 3.21%
COC(=O)c1ccc2c(c1)C(=Cc1cc(Br)c(O)c(Br)c1)C(=O)N2 | 8.74%
CCS(=O)(=O)c1ccc(OC)c(Nc2nccc(N(C)c3ccc4c(C)n[nH]c4c3)n2)c1 | 42.5%
O=S(=O)(CCOCc1ccc(-c2ccc3ncnc(Nc4ccc(OCc5cccc(F)c5)c(Cl)c4)c3c2)o1)c1ccccc1 | 0.66%
Cc1cc(-c2ccccn2)cc(C)c1/C=C/c1cncc(-c2nn[nH]n2)c1 | 7.7%
CN(C)C(=O)O[C@@H]1CN[C@@H](C#Cc2cc3ncnc(Nc4ccc(OCc5cccc(F)c5)c(Cl)c4)c3s2)C1 | 3.94%
Oc1cccc(-c2nc(-c3ccccc3)[nH]c2-c2ccncc2)c1 | 18.7%
CN1CCN(C(=O)c2ccc(NC(=O)Nc3ccc(N(C)c4ccnc(Nc5ccc(CS(C)(=O)=O)cc5)n4)cc3)cc2)CC1 | 10.7%
COc1cc(/C=N/Nc2ncnc3c2cnn3C(C)C)ccc1O | 20.8%
FC(F)(F)c1ccc(-c2nn3ncccc3c2-c2ccnc(Nc3ccc4c(c3)OCCO4)n2)cc1 | 0.84%
Nc1nccc(-c2c(-c3ccc(F)cc3)ncn2CCCN2CCOCC2)n1 | -0.33%
Cc1ccc(C(=O)NC2CC2)cc1-c1ccc2[nH]ncc2c1 | -6.61%
COc1cc2ncn(-c3cc(OCc4ccccc4S(C)(=O)=O)c(C#N)s3)c2cc1OC | 3.54%
COc1ccc2ncnc(Nc3ccc(OCc4ccccc4)cc3)c2c1 | 2.84%
COC(=O)Nc1nc2cc(Oc3ccc(NC(=O)Nc4cccc(Br)c4)cc3)ccc2[nH]1 | 3.27%
Cc1ccc2c(-c3ccnc(Nc4cccc(C(F)(F)F)c4)n3)c(-c3ccccc3)nn2n1 | 25.3%
COc1cc2ncnc(Nc3ccc(C)c(O)c3)c2cc1OC | 22.9%
